# Results as given in PubChem BioAssay (EPA / NIEHS).
# Records with an inconclusive call do not appear. The source holds several records for some structures; these can differ, active in one and inactive in another. Active and inactive are the calls of the source. The calls were made as follows: active = hit-call score of the fitted dose curve at least 0.9, where 1 is the maximum; inconclusive = response in the unintended direction; inactive = score below 0.9.
# How the values were obtained:
# [1] = target: Nuclear receptor subfamily 1 group I member 2 (Homo sapiens) (UniProt O75469); test: NVS_NR_hPXR: NovaScreen (NVS) Nuclear Receptor Binding Assay for human Pregnane X Receptor (PXR) (AID 2283365);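 also: a drop in FRET signal versus DMSO baseline means the compound binds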
# Procedure, shortened: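 Read-out: TR-FRET, human PXR, 2 h post-dosing, cell-free. Loss of signal vs DMSO taken as binding activity; 25 uM primary, concentration series secondary.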
# [2] = target: Peroxisome proliferator-activated receptor gamma (Homo sapiens) (UniProt P37231); test: NVS_NR_hPPARg: NovaScreen (NVS) Nuclear Receptor Binding Assay for human Peroxisome Proliferator-activated Receptor gamma (PPARg) (AID 2283370)
# Procedure, shortened: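 Extracted receptor protein, cell-free; compound incubated 2 h then fluorescence polarization read. Baseline: DMSO. Actives from 25 uM duplicate screen re-run across concentrations.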
# [3] = test system: guinea pig Dopamine Transporter (DAT), gene 100714898; test: NVS_TR_gDAT: NovaScreen (NVS) Transporter Assay for guinea pig Dopamine Transporter (DAT) (AID 2283369);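 also: active compounds lower bound radioligand signal relative to DMSO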
# Procedure, shortened: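 Primary pass: duplicate wells at 25 uM, threshold e.g. 30% inhibition. Follow-up: singleton concentration-response, highest 50 uM. Radioligand binding on guinea pig striatal membranes, 2 h, filtration scintillation detection.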
# [4] = test system: rat Norepinephrine Transporter (NET), gene 83511; test: NVS_TR_rNET: NovaScreen (NVS) Transporter Assay for rat Norepinephrine Transporter (NET) (AID 2283373)
# Procedure, shortened: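 Rat forebrain membranes; radioligand binding measured by filter-based scintillation counting 1 hour after dosing. Loss of specific binding versus DMSO baseline scored; primary screen in duplicate at 25 uM, actives followed up in concentration series.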
# [5] = target: human Dopamine Transporter (DAT), SLC6A3 (gene 6531) (UniProt Q01959); test: NVS_TR_hDAT: NovaScreen (NVS) Transporter Assay for human Dopamine Transporter (DAT) (AID 2283374);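 also: activity means loss of bound radioligand signal relative to DMSO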
# Procedure, shortened: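 Cell-free radioligand binding to extracted human DAT protein, read 1 h after dosing by filter-based scintillation counting. Loss of specific binding scored against DMSO baseline; primary screen in duplicate at 25 uM, actives then run in concentration series.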
# [6] = target: Glucocorticoid receptor (Homo sapiens) (UniProt P04150); test: NVS_NR_hGR: NovaScreen (NVS) Nuclear Receptor Binding Assay for human Glucocorticoid Receptor (GR) (AID 2283363);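 as to AC50: activity is loss of specific radioligand binding signal relative to DMSO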
# Procedure, shortened: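 Cell-free radioligand binding with extracted receptor protein, read by filter-based scintillation counting 16 hours after dosing. Loss of specific signal versus DMSO baseline was scored. Primary screen ran in duplicate at 25 uM; actives were followed up in concentration series.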
# [7] = target: human Adenosine Transporter (Adot), SLC29A1 (gene 2030) (UniProt Q99808); test: NVS_TR_hAdoT: NovaScreen (NVS) Transporter Assay for human Adenosine Transporter (Adot) (AID 2283368)
# Procedure, shortened: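 U937-derived membranes, cell-free radioligand binding, filter scintillation 1 h after dosing. 25 uM duplicate screen; hits (e.g. 30% inhibition) run in concentration-response up to 50 uM; loss of signal versus DMSO.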
# [8] = target: human Serotonin Transporter (SERT), SLC6A4 (gene 6532) (UniProt P31645); test: NVS_TR_hSERT: NovaScreen (NVS) Transporter Assay for human Serotonin Transporter (SERT) (AID 2283372)
# Procedure, shortened: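 Radioligand binding to native SERT in human platelet membranes, read by filter-based scintillation counting 1 h after dosing. Primary screen in duplicate at 25 uM; actives followed up in concentration series; loss of signal versus DMSO baseline.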
# [9] = target: guinea pig Sigma Receptor, Non-selective Binding, SIGMAR1 (gene 100135589) (UniProt Q60492); test: NVS_OR_gSIGMA_NonSelective: NovaScreen (NVS) Nuclear Receptor Binding Assay for guinea pig Sigma Receptor, Non-selective Binding (AID 2283367)
# Procedure, shortened: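 Guinea pig brain membranes, cell-free radioligand binding; read 1 h after dosing by filter-based scintillation counting. Loss of signal vs DMSO baseline taken as displacement. Primary screen single concentration 25 uM in duplicate; actives retested in concentration series.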
# Sequence of human Serotonin Transporter (SERT), SLC6A4 (gene 6532) (P31645 whole entry, looked up): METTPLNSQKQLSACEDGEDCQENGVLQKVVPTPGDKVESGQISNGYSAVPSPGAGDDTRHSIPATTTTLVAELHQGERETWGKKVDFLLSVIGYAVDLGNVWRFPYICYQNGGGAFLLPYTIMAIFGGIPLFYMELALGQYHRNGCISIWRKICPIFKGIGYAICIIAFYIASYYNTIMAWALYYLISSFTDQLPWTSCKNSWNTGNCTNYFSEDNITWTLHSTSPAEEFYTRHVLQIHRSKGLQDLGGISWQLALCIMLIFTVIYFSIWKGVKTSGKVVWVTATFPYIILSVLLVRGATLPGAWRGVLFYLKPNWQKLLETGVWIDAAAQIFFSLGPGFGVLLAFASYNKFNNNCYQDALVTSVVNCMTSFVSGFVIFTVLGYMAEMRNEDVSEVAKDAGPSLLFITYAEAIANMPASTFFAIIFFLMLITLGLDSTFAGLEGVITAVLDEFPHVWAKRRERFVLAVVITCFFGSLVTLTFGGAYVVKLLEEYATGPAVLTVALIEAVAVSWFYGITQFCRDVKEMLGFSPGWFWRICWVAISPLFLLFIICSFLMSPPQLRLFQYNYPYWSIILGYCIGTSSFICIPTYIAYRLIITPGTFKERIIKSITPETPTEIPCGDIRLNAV
# Sequence of guinea pig Sigma Receptor, Non-selective Binding, SIGMAR1 (gene 100135589) (Q60492 whole entry, looked up): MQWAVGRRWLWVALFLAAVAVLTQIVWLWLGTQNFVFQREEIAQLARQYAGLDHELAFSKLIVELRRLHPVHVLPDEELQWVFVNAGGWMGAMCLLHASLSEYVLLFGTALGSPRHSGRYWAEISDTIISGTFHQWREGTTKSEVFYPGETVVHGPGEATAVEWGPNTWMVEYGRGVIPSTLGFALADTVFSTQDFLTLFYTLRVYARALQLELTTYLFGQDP
# Sequence of Glucocorticoid receptor (Homo sapiens) (P04150 whole entry, looked up): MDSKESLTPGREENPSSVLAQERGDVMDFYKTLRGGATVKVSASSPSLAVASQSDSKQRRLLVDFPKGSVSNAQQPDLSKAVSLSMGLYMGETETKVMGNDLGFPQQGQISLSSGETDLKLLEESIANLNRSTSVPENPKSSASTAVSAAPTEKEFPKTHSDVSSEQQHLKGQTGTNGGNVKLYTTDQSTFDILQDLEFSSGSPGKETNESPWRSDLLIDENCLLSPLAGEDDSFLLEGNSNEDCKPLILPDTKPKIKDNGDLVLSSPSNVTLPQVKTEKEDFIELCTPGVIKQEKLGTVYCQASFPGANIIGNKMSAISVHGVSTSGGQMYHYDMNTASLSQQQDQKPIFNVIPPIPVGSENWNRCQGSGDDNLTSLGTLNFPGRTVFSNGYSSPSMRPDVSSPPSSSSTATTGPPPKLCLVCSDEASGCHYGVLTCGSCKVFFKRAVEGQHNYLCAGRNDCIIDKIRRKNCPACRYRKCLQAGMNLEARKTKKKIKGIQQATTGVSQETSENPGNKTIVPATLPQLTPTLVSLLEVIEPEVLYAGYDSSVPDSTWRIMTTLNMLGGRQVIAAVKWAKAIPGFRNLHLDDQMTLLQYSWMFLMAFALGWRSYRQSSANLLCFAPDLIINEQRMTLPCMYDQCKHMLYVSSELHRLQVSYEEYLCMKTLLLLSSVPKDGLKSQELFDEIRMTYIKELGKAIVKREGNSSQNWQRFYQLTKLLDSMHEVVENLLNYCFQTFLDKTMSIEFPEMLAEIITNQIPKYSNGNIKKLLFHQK
# Sequence of Nuclear receptor subfamily 1 group I member 2 (Homo sapiens) (O75469 whole entry, looked up): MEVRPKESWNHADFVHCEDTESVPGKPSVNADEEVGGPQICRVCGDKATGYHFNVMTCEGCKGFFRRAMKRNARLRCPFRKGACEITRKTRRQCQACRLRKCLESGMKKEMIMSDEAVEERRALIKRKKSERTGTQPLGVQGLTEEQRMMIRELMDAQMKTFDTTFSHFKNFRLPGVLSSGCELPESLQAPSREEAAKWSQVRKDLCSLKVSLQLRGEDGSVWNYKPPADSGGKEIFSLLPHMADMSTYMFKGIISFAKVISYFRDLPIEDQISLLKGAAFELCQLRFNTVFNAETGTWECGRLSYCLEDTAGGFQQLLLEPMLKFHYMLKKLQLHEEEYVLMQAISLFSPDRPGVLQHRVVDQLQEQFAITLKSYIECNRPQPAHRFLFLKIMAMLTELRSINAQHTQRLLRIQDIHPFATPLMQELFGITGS
# Sequence of Peroxisome proliferator-activated receptor gamma (Homo sapiens) (P37231 whole entry, looked up): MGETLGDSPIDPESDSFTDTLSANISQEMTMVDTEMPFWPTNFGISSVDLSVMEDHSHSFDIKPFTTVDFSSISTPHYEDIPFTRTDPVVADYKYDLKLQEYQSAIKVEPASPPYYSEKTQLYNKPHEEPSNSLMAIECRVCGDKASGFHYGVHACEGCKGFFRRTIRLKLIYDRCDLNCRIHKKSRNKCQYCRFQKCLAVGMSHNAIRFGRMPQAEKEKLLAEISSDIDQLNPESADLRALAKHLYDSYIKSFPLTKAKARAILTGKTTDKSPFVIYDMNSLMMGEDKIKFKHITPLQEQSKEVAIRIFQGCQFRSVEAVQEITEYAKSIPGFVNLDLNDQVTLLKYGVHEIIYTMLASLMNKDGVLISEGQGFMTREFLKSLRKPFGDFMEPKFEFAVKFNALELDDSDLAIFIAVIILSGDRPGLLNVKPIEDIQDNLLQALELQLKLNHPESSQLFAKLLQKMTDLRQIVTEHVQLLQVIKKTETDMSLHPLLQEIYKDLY
# Sequence of human Dopamine Transporter (DAT), SLC6A3 (gene 6531) (Q01959 whole entry, looked up): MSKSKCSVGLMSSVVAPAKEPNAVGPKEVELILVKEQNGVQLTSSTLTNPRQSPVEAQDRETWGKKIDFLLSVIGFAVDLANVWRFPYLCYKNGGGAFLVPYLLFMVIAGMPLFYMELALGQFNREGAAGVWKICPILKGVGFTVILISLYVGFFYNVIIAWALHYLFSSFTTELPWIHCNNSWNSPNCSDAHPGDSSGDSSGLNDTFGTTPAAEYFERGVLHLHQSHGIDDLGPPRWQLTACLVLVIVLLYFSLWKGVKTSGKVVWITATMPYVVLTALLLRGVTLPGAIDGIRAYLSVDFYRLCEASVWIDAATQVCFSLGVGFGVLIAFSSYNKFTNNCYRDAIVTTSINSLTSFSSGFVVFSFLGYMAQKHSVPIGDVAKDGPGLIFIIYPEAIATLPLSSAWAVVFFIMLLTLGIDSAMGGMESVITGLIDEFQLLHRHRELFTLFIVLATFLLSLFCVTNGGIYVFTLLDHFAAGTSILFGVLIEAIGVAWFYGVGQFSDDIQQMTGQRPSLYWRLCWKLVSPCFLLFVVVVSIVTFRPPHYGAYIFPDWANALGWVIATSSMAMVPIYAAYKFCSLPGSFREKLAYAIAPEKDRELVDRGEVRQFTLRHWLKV
# Sequence of human Adenosine Transporter (Adot), SLC29A1 (gene 2030) (Q99808 whole entry, looked up): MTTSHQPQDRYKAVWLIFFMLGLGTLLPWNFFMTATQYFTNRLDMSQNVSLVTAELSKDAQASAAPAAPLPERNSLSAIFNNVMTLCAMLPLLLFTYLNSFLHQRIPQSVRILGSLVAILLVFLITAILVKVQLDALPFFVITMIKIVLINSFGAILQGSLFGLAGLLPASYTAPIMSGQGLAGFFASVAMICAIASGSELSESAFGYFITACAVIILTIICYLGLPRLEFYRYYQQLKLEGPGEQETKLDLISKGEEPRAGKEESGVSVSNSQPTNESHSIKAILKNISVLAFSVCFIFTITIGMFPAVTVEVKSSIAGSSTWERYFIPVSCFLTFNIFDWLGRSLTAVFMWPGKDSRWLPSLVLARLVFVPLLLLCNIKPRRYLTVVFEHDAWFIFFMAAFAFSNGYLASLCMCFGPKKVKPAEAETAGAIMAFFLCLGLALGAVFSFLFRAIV
smiles,measurement,setting,value
C[N+](C)(C)CC1CO1 (stereo not given),outcome,[1],inactive
OCCOCCO,outcome,[1],inactive
Cc1cccc(N)c1N,AC50,[2],0.00229 µM (active)
CC(C)(C)OOC(=O)c1ccccc1,outcome,[1],inactive
same,outcome,[2],inactive
CS(=O)(=O)NC(=O)c1cc(Oc2ccc(C(F)(F)F)cc2Cl)ccc1[N+](=O)[O-],outcome,[2],inactive
CC(C)COC(=O)c1ccccc1C(=O)OCC(C)C,outcome,[2],inactive
Nc1ccc(Cc2ccc(N)cc2)cc1,outcome,[3],inactive
same,outcome,[4],inactive
same,AC50,[5],9.3 µM (active)
CCCCC(CC)COC(=O)c1ccc(C(=O)OCC(CC)CCCC)c(C(=O)OCC(CC)CCCC)c1 (stereo not given),outcome,[1],inactive
O=C(Nc1ccccc1)c1ccccc1I,AC50,[3],12.8 µM (active)
same,outcome,[2],inactive
CC(C)N(Cc1ccccc1)C(=O)C(C)(C)C,AC50,[3],13.7 µM (active)
same,AC50,[5],6.52 µM (active)
Nc1ccc(Oc2ccc(N)cc2)cc1,AC50,[3],2.99 µM (active)
same,outcome,[2],inactive
same,AC50,[5],3.25 µM (active)
Nc1ccc(Cl)cc1N,outcome,[2],inactive
CCCCCOC(=O)c1ccccc1C(=O)OCCCCC,outcome,[6],inactive
same,outcome,[3],inactive
C[C@]12C=CC3=C4CCC(=O)C=C4CC[C@H]3[C@@H]1CC[C@@H]2O,AC50,[7],35.2 µM (active)
same,AC50,[2],41.5 µM (active)
same,outcome,[2],inactive
same,outcome,[8],inactive
O=[N+]([O-])c1ccc(Oc2ccc(Cl)cc2Cl)cc1,outcome,[6],inactive
same,outcome,[3],inactive
same,outcome,[8],inactive
CN(C)c1ccc(C(=O)c2ccc(N(C)C)cc2)cc1,outcome,[1],inactive
same,AC50,[2],25 µM (active)
CCOC(=O)[C@]1(c2ccccc2)Oc2ccccc2[C@@H]1N,AC50,[6],25 µM (active)
same,AC50,[9],0.0612 µM (active)
same,AC50,[3],5.45 µM (active)
same,outcome,[2],inactive
same,AC50,[8],2.56 µM (active)
same,AC50,[4],5.35 µM (active)
same,AC50,[5],2.98 µM (active)
CC(C)(O)c1cnn2c(-c3ccc(F)c(-c4c(F)cccc4C#N)c3)cnc2n1,outcome,[2],inactive
O=Cc1ccco1,outcome,[8],inactive
Oc1ccc2ccc3cccc4ccc1c2c34,AC50,[6],4.96 µM (active)
C=CCc1ccc2c(c1)OCO2,AC50,[9],11.6 µM (active)
CCC(C)c1ccc(O)cc1 (stereo not given),AC50,[3],4.96 µM (active)
same,outcome,[4],inactive
same,AC50,[5],4.96 µM (active)
CCC[CH2][Sn]([Cl])([CH2]CCC)[CH2]CCC,AC50,[6],0.726 µM (active)
same,AC50,[7],34.6 µM (active)
same,AC50,[3],11.1 µM (active)
same,AC50,[8],11.2 µM (active)
same,AC50,[4],14.4 µM (active)
same,AC50,[5],3.59 µM (active)
Nc1ccc(N=Nc2ccccc2)cc1,AC50,[3],15 µM (active)
same,outcome,[2],inactive
same,AC50,[5],2.24 µM (active)
c1ccc(N=Nc2ccccc2)cc1,outcome,[2],inactive
N#CC(Br)(Br)C(N)=O,outcome,[9],inactive
